Results: PubChem BioAssay AID1159580 (chemical genetic matrix, 2015)
Where “and” joins values, the source holds several entries; their conditions need not be identical. Equal entries are not always repeated. The whole screen tested about 5,500 compounds, of which about 2,000 (36%) were called active. Not shown: some 18% with an inconclusive outcome. Rule as the data show it: active = normalized growth mostly below about 0.91 (no sharp cut-off); inconclusive = no clear call, values can overlap the other calls; inactive = mostly above about 0.92. Some of the results follow.

Assay: chemical genetic growth profiling, strain panel (AID 1159580);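 also: tested at 20 µM; growth read once vehicle control cultures reached saturation at 30 °C; 1 = growth at the plate median or of vehicle wells; lower values mean less growth of the strain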
Details: S. cerevisiae deletion strains, growth OD

Measured: normalized growth

N[C@@H](Cc1ccc(O)c(O)c1)C(=O)O
inactive: locus YAL013W, strain DEP1, active compounds read low 0.999 | locus YAL021C, strain ccr4, active compounds read low 1 | locus YAL026C, strain drs2, active compounds read low 0.989 | locus YAL030W, strain snc1, active compounds read low 1 | locus YBL061C, strain skt5, active compounds read low 1.01 | locus YBR009C, strain hhf1, active compounds read low 0.982 | locus YBR021W, strain FUR4, active compounds read low 1.14 | locus YBR023C, strain chs3, active compounds read low 1 | locus YBR171W, strain sec66, active compounds read low 0.997 | locus YBR229C, strain ROT2, active compounds read low 1.01 | locus YBR231C, strain swc5, active compounds read low 1 | locus YBR279W, strain paf1, active compounds read low 1 | locus YCL011C, strain gbp2, active compounds read low 1 | locus YCL016C, strain dcc1, active compounds read low 0.997 | locus YCL029C, strain bik1, active compounds read low 0.998 | locus YCL061C, strain MRC1, active compounds read low 0.998 | locus YCL069W, strain vba3, active compounds read low 1 | locus YCR088W, strain abp1, active compounds read low 0.999 | locus YDL005C, strain med2, active compounds read low 0.994 | locus YDL035C, strain GPR1, active compounds read low 0.976 | locus YDL040C, strain nat1, active compounds read low 0.998 | locus YDL074C, strain BRE1, active compounds read low 0.969 | locus YDL101C, strain DUN1, active compounds read low 0.993 | locus YDL134C, strain PPH21, active compounds read low 0.997 | locus YDL185W, strain tfp1, active compounds read low 0.955 | locus YDL192W, strain arf1, active compounds read low 0.991 | locus YDR001C, strain nth1, active compounds read low 1 | locus YDR069C, strain doa4, active compounds read low 1 | locus YDR101C, strain arx1, active compounds read low 1 | locus YDR137W, strain rgp1, active compounds read low 1.01 | locus YDR150W, strain NUM1, active compounds read low 0.947 | locus YDR159W, strain sac3, active compounds read low 0.995 | locus YDR162C, strain NBP2, active compounds read low 0.968 | locus YDR195W, strain ref2 0.962 | locus YDR297W, strain sur2, active compounds read low 1.01 | locus YDR318W, strain mcm21, active compounds read low 0.987 | locus YDR334W, strain swr1, active compounds read low 1 | locus YDR335W, strain msn5, active compounds read low 0.997 | locus YDR388W, active compounds read low 1.01 | locus YDR392W, strain spt3, active compounds read low 0.885 | locus YDR502C, strain sam2, active compounds read low 0.999 | locus YEL003W, strain gim4, active compounds read low 0.999 | locus YEL037C, strain rad23, active compounds read low 1 | locus YEL061C, strain CIN8 (second series), active compounds read low 0.999 | locus YEL061C, strain CIN8, active compounds read low 0.998 | locus YER015W, strain faa2, active compounds read low 1.01 | locus YER016W, strain bim1, active compounds read low 0.995 | locus YER110C, active compounds read low 0.993 | locus YER111C, strain swi4, active compounds read low 0.995 | locus YER155C, strain BEM2 (second series), active compounds read low 0.988 | locus YER155C, strain BEM2, active compounds read low 1.02 | locus YER167W, strain BCK2, active compounds read low 0.989 | locus YFR010W, strain ubp6, active compounds read low 0.999 | locus YGL078C, strain dbp3, active compounds read low 0.986 | locus YGL086W, strain mad1, active compounds read low 0.98 | locus YGL167C, strain pmr1, active compounds read low 0.994 | locus YGL173C, strain kem1, active compounds read low 1 | locus YGL227W, strain vid30, active compounds read low 0.986 | locus YGL240W, strain doc1, active compounds read low 0.986 | locus YGL248W, strain PDE1, active compounds read low 0.989 | locus YGL253W, strain hxk2, active compounds read low 1 | locus YGR078C, strain PAC10, active compounds read low 0.932 | locus YGR135W, strain pre9, active compounds read low 0.996 | locus YGR229C, strain SMI1, active compounds read low 0.928 | locus YGR252W, strain gcn5, active compounds read low 1.03 | locus YHR013C, strain ard1, active compounds read low 0.943 | locus YHR027C, strain rpn1, active compounds read low 1.01 | locus YHR030C, strain SLT2, active compounds read low 0.997 and 0.962 | locus YHR079C, strain IRE1 (second series), active compounds read low 0.995 | locus YHR079C, strain IRE1, active compounds read low 0.951 | locus YHR094C, strain hxt1, active compounds read low 0.988 | locus YHR129C, strain ARP1, active compounds read low 0.991 | locus YHR142W, strain chs7, active compounds read low 1.01 | locus YHR200W, strain rpn10, active compounds read low 0.992 | locus YIL066C, strain RNR3, active compounds read low 0.928 | locus YIL073C, strain SPO22, active compounds read low 0.866 | locus YIL125W, strain kgd1, active compounds read low 0.984 | locus YIR030C, strain dcg1, active compounds read low 1 | locus YJL092W, strain hpr5, active compounds read low 0.991 | locus YJL095W, strain BCK1 (second series), active compounds read low 1 | locus YJL095W, strain BCK1, active compounds read low 1.01 and 0.968 | locus YJL115W, strain asf1, active compounds read low 1 | locus YJL129C, strain trk1, active compounds read low 1 | locus YJL134W, strain LCB3, active compounds read low 0.99 | locus YJL154C, strain vps35, active compounds read low 1 | locus YJL164C, strain tpk1, active compounds read low 1 | locus YJL166W, strain qcr8, active compounds read low 0.997 | locus YJL168C, strain set2, active compounds read low 1.01 | locus YJL187C, strain SWE1 (second series), active compounds read low 0.984 | locus YJL187C, strain SWE1, active compounds read low 1 | locus YJR043C, strain POL32, active compounds read low 0.996 | locus YJR066W, strain TOR1, active compounds read low 0.928
